Tests used:
[1] = system: Botulinum neurotoxin type F light chain protease (Clostridium botulinum); experiment: Botulinum neurotoxin type F light chain protease inhibition, multiplex microsphere flow cytometry, validation set (AID 588459); settings: multiplex microsphere protease substrate cleavage assay, at 10 µM, hits give high values
[2] = target: Botulinum neurotoxin type A (Clostridium botulinum) (UniProt P0DPI0); experiment: BoNT/A light chain protease inhibitors, biochemical, multiplex microsphere flow cytometry, validation set (AID 588460); settings: at 10 µM, hits give high values
[3] = target: Lethal factor (Bacillus anthracis) (UniProt P15917); experiment: Lethal factor protease inhibitors, Bacillus anthracis, multiplex microsphere cleavage assay, validation set (AID 588461); settings: flow cytometry, at 10 µM, hits give high values

Measured: inhibition

CC(=O)C1=C(NC(=O)c2ccc(C(F)(F)F)cc2)C[C@@H]2[C@H]1C2(C)C
inactive: [1] 2% | [2] 1.5% | [3] -1%

CC(=O)OCC(OC(C)=O)C(OC(C)=O)C(OC(C)=O)C(=O)Nc1cccc(C)c1 (stereo not drawn)
inactive: [1] 3.7% | [2] 1.2% | [3] 3.1%

COc1ccc(CNC(=O)C2CCN(C(=O)[C@@H](CC(C)C)NC(=O)OC(C)(C)C)CC2)cc1
inactive: [1] 1.1% | [2] -0.8% | [3] -3.7%

O=C(NC(CO)Cc1ccc([N+](=O)[O-])cc1)C(Cl)Cl (stereo not drawn)
inactive: [1] 0.6% | [2] -1.5% | [3] -1.4%

O=c1n(CCCN2CCN(c3cccc(Cl)c3)CC2)nc2ccccn12
inactive: [1] -5.2% | [2] -0.2% | [3] -1.3%

CN(CCc1cnn(C)c1)Cc1nc(CC2CC2)no1
inactive: [1] 0.2% | [2] 0.4% | [3] 7%

CCn1c(N2CCN(CC(=O)c3c(C)n(C)c4ccc(OC)cc34)CC2)nc2c1c(=O)[nH]c(=O)n2C
inactive: [1] -1.4% | [2] -0.8% | [3] -10.7%

CN1CCN(CCCN2c3ccccc3Sc3ccc(C(F)(F)F)cc32)CC1
inactive: [1] 0.3% | [2] -0.5% | [3] -3.1%

CC12CN3CC(C)(CN(C1)C3c1ccc([N+](=O)[O-])o1)C2 (stereo not drawn)
inactive: [1] -3.2% | [2] -1.4% | [3] -5.6%

CC(=O)[C@H]1CC[C@H]2[C@@H]3CCC4=CC(=O)CC[C@]4(C)[C@H]3[C@H](O)C[C@]12C
inactive: [1] -0.3% | [2] -1.3% | [3] -5.3%

COc1cccc(CC2CC(=O)N(c3ccc4c(C)cc(=O)oc4c3)C2=O)c1 (stereo not drawn)
inactive: [1] 3.1% | [2] -0.1% | [3] 4.1%

O=C(O)c1cc2cc(F)ccc2[nH]1
inactive: [1] 5% | [2] 2.4% | [3] 4%

C[C@]12CCC(=O)C=C1CC[C@@H]1[C@@H]2[C@@H](O)C[C@@]2(C)[C@H]1CC[C@]2(O)C(=O)CO
inactive: [1] 2.1% | [2] -1.4% | [3] -10.2%

C=CCn1c(N2CCCCCC2)nc2c1c(=O)n(C)c(=O)n2C
inactive: [1] 0.2% | [2] 1.4% | [3] -4.7%

O=C(NCCN1CCOCC1)c1ccc(Cl)cc1
inactive: [1] 2.4% | [2] 1.2% | [3] -2%

O=C1C(=O)N2C(=C1C(=O)N1CCCCCC1)c1ccccc1CC21CCCC1
inactive: [1] 0.3% | [2] 0.4% | [3] -3%

CC(OC(=O)c1cc(=O)[nH]c2ccccc12)C(=O)c1ccccc1 (stereo not drawn)
inactive: [1] 2.3% | [2] -2.4% | [3] -6.9%

Cc1nc2sccn2c(=O)c1CCN1CCC(=C(c2ccc(F)cc2)c2ccc(F)cc2)CC1
inactive: [1] -6% | [2] -0.2% | [3] -7.2%

CCc1nc2ccccc2c(NC(=O)CN2CC(C)CC(C)C2)c1C (stereo not drawn)
inactive: [1] -2% | [2] 0.8% | [3] 0.9%

CC1(C)Cc2nc3oc4c(NCc5ccccc5)ncnc4c3cc2CO1
inactive: [1] 0.7% | [2] 0.2% | [3] 2.2%

C/C(CCc1oc2ccc(Cl)cc2c1-c1ccc(C)o1)=N\O
inactive: [1] 1.6% | [2] -0.7% | [3] -3.2%

O=C(c1ccco1)N(CCC(c1ccccc1)c1ccco1)Cc1ccco1 (stereo not drawn)
inactive: [1] -0.1% | [2] -0.1% | [3] 3.5%

O=C(COc1ccc(F)cc1)OCCN1CCOCC1
inactive: [1] 1.8% | [2] -1% | [3] -5.2%

C=CCNc1nc2c(c(=O)n(C)c(=O)n2C)n1CC(=C)C
inactive: [1] 3.1% | [2] 0.5% | [3] -0.3%

Nc1ccc(S(N)(=O)=O)cc1N
inactive: [1] 1.4% | [2] -2.7% | [3] -20%

CC(=O)N[C@@H](CS)C(=O)O
inactive: [1] 5.5% | [2] -0.8% | [3] 2.4%

COCC1CCCN(Cc2cn[nH]c2-c2cc3ccccc3o2)C1 (stereo not drawn)
inactive: [1] -0.1% | [2] -1.5% | [3] -3.9%

O=C(COc1ccccc1)Nc1ccc2c(c1)C(=O)N(CC1CCCO1)C2=O (stereo not drawn)
inactive: [1] -0.5% | [2] -0.9% | [3] 4.5%

Cc1ccc(C(=O)NCCNC(=O)c2ccccc2)cc1
inactive: [1] 1.3% | [2] 0.3% | [3] -1.4%

Nc1nc2ccc(OC(F)(F)F)cc2s1
inactive: [1] 0.4% | [2] -0.1% | [3] 1.8%

COC(=O)C1=C(C)NC(C)=C([N+](=O)[O-])C1c1ccccc1C(F)(F)F (stereo not drawn)
inactive: [1] -0.4% | [2] -1% | [3] -11.2%

O=c1c(C(c2ccccc2)c2c(O)sc3ccccc3c2=O)c(O)sc2ccccc12
inactive: [1] -0.8% | [2] 1.7% | [3] 2.4%

COc1cc(C(=O)N/C(=C\c2cn(C)c3ccccc23)C(=O)NCCCO)cc(OC)c1OC
inactive: [1] 2% | [2] -1.2% | [3] -2.5%

NC(=O)N1c2ccccc2CC(=O)c2ccccc21
inactive: [1] -1.1% | [2] 0.3% | [3] 0.4%

COc1ccc(C(=O)CC2OC(=O)c3c2ccc(OC)c3OC)cc1 (stereo not drawn)
inactive: [1] 0.2% | [2] 0.7% | [3] 3.4%

Cc1ccccc1N1C(N)=NC(N)=NC1(C)C
inactive: [1] -1.5% | [2] -0.8% | [3] 6.8%

C[C@H](CCC(=O)O)[C@H]1CC[C@H]2[C@@H]3C(=O)C[C@@H]4CC(=O)CC[C@]4(C)[C@H]3CC(=O)[C@]12C
inactive: [1] -1.4% | [2] -0.5% | [3] -0.9%

CSc1ccc2c(c1)N(CCC1CCCCN1C)c1ccccc1S2 (stereo not drawn)
inactive: [1] -0.1% | [2] -0.8% | [3] -7%

Cc1ccc2[nH]c(=O)c(Cc3ccccc3)c(O)c2c1
inactive: [1] 0.6% | [2] -0.4% | [3] 2.6%

CC(NC(=O)c1ccc(N2CCNCC2)c([N+](=O)[O-])c1)C12CC3CC(CC(C3)C1)C2 (stereo not drawn)
inactive: [1] 0.1% | [2] -0.6% | [3] -5.2%

C=C(C)COc1ccc(-c2nc(N)ncc2-c2ccc(OC)cc2)c(O)c1
inactive: [1] 2.8% | [2] 1.4% | [3] -5.3%

NC(=O)C1CCCNC1 (stereo not drawn)
inactive: [1] 1.6% | [2] -0.4% | [3] 5.4%

CCC(C)NCCOCCOc1ccc(Cl)c2ccccc12 (stereo not drawn)
inactive: [1] -2.3% | [2] 1.8% | [3] -6.5%

COc1ccc(-c2noc(-c3ccccc3-c3ccccc3)n2)cc1
inactive: [1] -1.9% | [2] -0.7% | [3] -1.9%

Cc1cc(C)c2c(CCl)cc(=O)oc2c1
inactive: [1] -4.3% | [2] -1.5% | [3] -3.4%

COc1ccc(C2NC(=O)c3ccccc3N2)cc1OC (stereo not drawn)
inactive: [1] -2.5% | [2] -0.1% | [3] -2.9%

CCC(C)NCCOc1ccccc1C (stereo not drawn)
inactive: [1] 1.2% | [2] -0.1% | [3] 5.2%

CCc1cc(=O)oc2cc(OCC=C(C)C)ccc12
inactive: [1] 2% | [2] 0.5% | [3] 0.2%

CC1(C)CC(C(CC(=O)N2CCCC2)Cc2ccccc2)CCO1 (stereo not drawn)
inactive: [1] -0.7% | [2] 0.6% | [3] 3.1%

Nc1nc(Cl)nc2c1ncn2[C@H]1C[C@H](O)[C@@H](CO)O1
inactive: [1] -8.7% | [2] -2.6% | [3] -19.4%

Cc1ccc(/C(=C\CN2CCCC2)c2ccccn2)cc1
inactive: [1] -2% | [2] 0.3% | [3] 11.9%

CCN(CCCCOC(=O)c1ccc(OC)c(OC)c1)C(C)Cc1ccc(OC)cc1 (stereo not drawn)
inactive: [1] -0.4% | [2] -2.7% | [3] -2.8%

COc1cccc(NC(=O)C2CC(=O)OC23CCOC(C)(C)C3)c1 (stereo not drawn)
inactive: [1] -5.5% | [2] -1.3% | [3] -8.2%

CC(=O)[C@@]1(O)CC[C@H]2[C@@H]3C[C@H](C)C4=CC(=O)CC[C@]4(C)[C@H]3CC[C@@]21C
inactive: [1] -1.7% | [2] -2.5% | [3] -5.5%

CC1(C)CC(=O)C(C(=O)CCCCC(=O)C2C(=O)CC(C)(C)CC2=O)C(=O)C1
inactive: [1] 1.2% | [2] 0.8% | [3] -5.7%

CN(C)CC/C=C1\c2ccccc2COc2ccccc21
inactive: [1] -0.1% | [2] -0.5% | [3] 2.2%

Cn1c(=O)c(C(=O)NCCO)c(O)c2ccccc21
inactive: [1] 0.4% | [2] -0.1% | [3] -2.2%

C[C@]12CC[C@@H]3c4ccc(O)cc4CC[C@H]3[C@@H]1CC[C@@H]2OC(=O)CCC(=O)O
inactive: [1] -0.1% | [2] -0.4% | [3] -10%

C/C(=N/N1CCN(Cc2cccc3ccccc23)CC1)c1cccnc1
inactive: [1] 6.2% | [2] -0.9% | [3] -4%

CC(C)(C)NC[C@H](O)COc1nsnc1N1CCOCC1
inactive: [1] 0.1% | [2] 0% | [3] -3.8%

CC[C@]1(O)C[C@@H]2CN(CCc3c([nH]c4ccccc34)[C@@](C(=O)OC)(c3cc4c(cc3OC)N(C)[C@H]3[C@@](O)(C(=O)OC)[C@H](OC(C)=O)[C@]5(CC)C=CCN6CC[C@]43[C@@H]65)C2)C1
inactive: [1] 16.1% | [2] 3.4% | [3] -0.3%

From PubChem BioAssay
